Source: PubChem
Lmaj promast – Leishmania major promastigote growth inhibition; Leishmania major promastigotes, resazurin fluorescence viability; inhibition, % at 10 µM; 200,000 tested, 9% active; in the data active = inhibition above about 50%;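 also: promastigotes grown with compound for 44 hours at 28 °C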
Insulin prom up – MIN6 insulin promoter up-regulation; MIN6 insulin promoter-GFP reporter, high-content imaging; stronger effect = higher value; z-score at 5 µM; 190,000 tested, 0.3% active; AID 1625;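 active = z-score above 3 at 5 µM with at least 500 cells counted in the well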
INS promoter inh – TRM-6 insulin promoter activity inhibition. inhibition, % at 2 µM. AID 1273. TRM-6 cells (human fetal islet line), insulin promoter-eGFP reporter, imaging; reporter expression induced with tamoxifen. 130,000 tested, 0.9% active;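 active = inhibition above the mean plus 3 SD, with well images judged a real hit on visual review, cut at about 60% in these data, passing the limit was not always enough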
WT yeast gro inh – growth inhibition of WT yeast, mitochondrial fusion screen; 190,000 tested, 2.1% active; mitochondrial fusion phenotypic screen, WT strain; inhibition, % at 10 µM; in the data active = inhibition above about 58%; tested in S. cerevisiae
Autophagy HCS – autophagy modulation, high-content screen; MEF GFP-LC3 puncta imaging; test concentration mostly 10 µM; calls only at 10 µM (by protocol); 190,000 tested, 0.98% active;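 active = percentage of spot-positive cells more than 3 SD above its plate mean, without a fluorescence outlier flag or 80% toxicity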;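 also: spot-positive cell cutoff set from DMSO-treated cells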
An asterisk follows results filed as active. This is a sample that favours compounds with a hit; in the whole collection about 11% have one here.

For Cc1ccc(NC(=O)c2cccs2)cc1S(=O)(=O)Nc1cccc(Cl)c1 the results were Lmaj promast 50.6*, Insulin prom up -0.27, WT yeast gro inh 70.3* and Autophagy HCS inactive.
For Cc1ccc(CN2CCN(Cc3ccc4c(c3)OCCO4)CC2CCO)cc1 (stereo not given) the results were Lmaj promast 48.0, WT yeast gro inh 8.7 and Autophagy HCS inactive.
Screening O=C(NCC1CCCO1)C1c2ccccc2C(=O)N1Cc1ccc2c(c1)OCO2 (stereo not given) returned Lmaj promast -0.4, Insulin prom up -0.01, INS promoter inh -18.2, WT yeast gro inh 38.3 and Autophagy HCS inactive.
Screening CCOc1cc(CNCc2ccncc2)cc(Br)c1OCc1ccc(F)cc1 returned Lmaj promast 92.7*, Insulin prom up 0.67, INS promoter inh -54.2, WT yeast gro inh 47.9 and Autophagy HCS inactive.
Screening Clc1nc(Cl)nc(NCCC2=CCCCC2)n1 returned Lmaj promast -3.2, Insulin prom up 0.27, INS promoter inh 6.2, WT yeast gro inh -5.5 and Autophagy HCS inactive.
For CCCCCCn1c(COc2ccccc2F)nnc1SCC(=O)N1c2ccccc2NC(=O)C1(C)C the results were Lmaj promast 55.1*, Insulin prom up -2.53, INS promoter inh -12.2, WT yeast gro inh -11.7 and Autophagy HCS inactive.
NC(=O)N/N=C/c1ccccc1OCC(=O)NCc1ccccc1 was read as Lmaj promast -5.2, Insulin prom up -0.1, INS promoter inh -13.3, WT yeast gro inh -2.1 and Autophagy HCS inactive.
For CN1CCN(C(=S)c2ccc([N+](=O)[O-])cc2)CC1 the results were Lmaj promast 66.4*, Insulin prom up 0.73, WT yeast gro inh -5.5 and Autophagy HCS inactive.
For O=S(=O)(Cc1ccc(Cl)cc1)CC(O)COCc1ccccc1 (stereo not given) the results were Lmaj promast -5.4, INS promoter inh -306.7, WT yeast gro inh -9.3 and Autophagy HCS inactive.
COc1cc(NC(=S)Nc2cccc(Cl)c2Cl)c(OC)cc1Cl was read as Lmaj promast 59.4*, Insulin prom up 0.2, INS promoter inh -34.5, WT yeast gro inh -6.7 and Autophagy HCS inactive.
Screening COc1ccc(N(C(=O)c2ccc(Cl)cc2)C2=CC3CCC(C2)N3C)cc1 (stereo not given) returned Lmaj promast 78.5*, Insulin prom up -0.62, INS promoter inh -35.5, WT yeast gro inh -0.4 and Autophagy HCS inactive.
Screening CC1CN(c2ccc([N+](=O)[O-])c(NCCOc3ccccc3)c2)CCN1 (stereo not given) returned Lmaj promast 100.2*, Insulin prom up -0.03, WT yeast gro inh 7.5 and Autophagy HCS inactive.
For O=C(/C=C/c1ccco1)Nc1ccccc1N1CCCCC1 the results were Lmaj promast 17.6, Insulin prom up -0.17, WT yeast gro inh 70.0* and Autophagy HCS inactive.
For CCOc1ccc(NCc2nnc(SCC(=O)Nc3nc(-c4ccccc4)cs3)n2-c2ccccc2)cc1 the results were Lmaj promast 94.8*, Insulin prom up -0.85, INS promoter inh -39.5, WT yeast gro inh 5.7 and Autophagy HCS inactive.
For COc1ccc(C(=O)Cn2c(Cl)nc3c2c(=O)n(C)c(=O)n3C)cc1 the results were Insulin prom up 0.08.
Cc1ccc(N2C(=O)C3C4C=CC(CNC(=S)Nc5ccc(Cl)cc5)(O4)C3C2=O)cc1 (stereo not given) was read as Lmaj promast 82.9*, Insulin prom up -0.48, INS promoter inh 46.1, WT yeast gro inh 13.8 and Autophagy HCS inactive.
Screening CCN1CCN(c2cc(C)c3cc(NC(=O)c4cccs4)ccc3n2)CC1 returned Insulin prom up 0.27.
Cc1ccccc1CSc1nnc(C)c(=O)n1N was read as Lmaj promast 4.7, Insulin prom up 0.55, WT yeast gro inh 14.9 and Autophagy HCS inactive.
Screening CCCCOC(=O)c1ccc(NC(=O)c2nn(C)cc2Br)cc1 returned Lmaj promast 2.6, INS promoter inh -30.0, WT yeast gro inh 59.7* and Autophagy HCS inactive.
COc1ccc(C2SCC(=O)N2c2nc3ccccc3s2)cc1 (stereo not given) was read as Lmaj promast 9.6, Insulin prom up 0.05, WT yeast gro inh 34.7 and Autophagy HCS inactive.
For Cn1c2ccccc2c(=O)c2c(=O)n(-c3ccccc3)c(C3CCCCC3)nc21 the results were Lmaj promast 64.8*, Insulin prom up -0.31, INS promoter inh -4.0, WT yeast gro inh -4.4 and Autophagy HCS inactive.
N#Cc1c(-n2cccc2C=O)sc2c1CCCC2 was read as Lmaj promast 52.3*, Insulin prom up -0.51, WT yeast gro inh 11.7 and Autophagy HCS inactive.
`COc1cccc(C(=O)Nc2cccc3c2ccc2cccn23)c1` gave Lmaj promast 13.4, Insulin prom up -0.91, WT yeast gro inh -11.9 and Autophagy HCS inactive.
C=Cn1nc(C)c2ccccc2c1=O was read as Lmaj promast 19.1, Insulin prom up 0.43, INS promoter inh 8.1, WT yeast gro inh -2.4 and Autophagy HCS inactive.
`Brc1ccc2ncnc(NCc3ccco3)c2c1` gave Lmaj promast 55.0*, Insulin prom up inconclusive, INS promoter inh 9.1, WT yeast gro inh -13.4 and Autophagy HCS inactive.
Screening O=C(CSc1nc2nn(-c3ccccc3)c(=O)c-2c2n1CCCCC2)NCCCc1ccccc1 returned Lmaj promast -1.5, INS promoter inh -133.3, WT yeast gro inh 0.2 and Autophagy HCS inactive.
For S=C(NCC1CCCO1)N1CCN(c2nc(-c3ccc(Cl)cc3)cs2)CC1 (stereo not given) the results were Lmaj promast 16.3, INS promoter inh 38.5, WT yeast gro inh 67.1* and Autophagy HCS inactive.
Screening CCCc1nc(SCC(=O)N2CCC(Cc3ccccc3)CC2)c2c(=O)n(C)c(=O)n(C)c2n1 returned Lmaj promast 9.5, Insulin prom up 0.21 and WT yeast gro inh 81.2*.
For CCCCn1c2nc3ccccc3nc2c2c(=O)n(C(C)CC)cnc21 (stereo not given) the results were Lmaj promast 5.5, Insulin prom up 0.3, INS promoter inh -30.6, WT yeast gro inh 1.3 and Autophagy HCS inactive.
For CN(C)CCCN(C(=O)c1ccc2c(c1)CCCC2)c1nc2ccc(Cl)cc2s1 the results were Lmaj promast 78.9*, Insulin prom up 0.25, WT yeast gro inh 79.9* and Autophagy HCS inactive.
Screening COc1ccc(C2OCC3(CO2)SC(=O)NC3=O)cc1 (stereo not given) returned Lmaj promast -5.0, INS promoter inh 73.3*, WT yeast gro inh -18.2 and Autophagy HCS inactive.
Screening OC(COCc1ccccc1)CN1CCN(c2ccccc2F)CC1 (stereo not given) returned Lmaj promast 52.2*, Insulin prom up -0.46, WT yeast gro inh -18.8 and Autophagy HCS inactive.
C/C(CC(=O)N(C(C)C)C(C)C)=N\NC(=O)c1ccccc1Br was read as Lmaj promast -7.0, Insulin prom up 0.22, WT yeast gro inh -12.7 and Autophagy HCS inactive.
`CNC(=O)CN(c1cc(OCCOC)c(Cl)cc1Cl)S(=O)(=O)c1ccc(OC)cc1` gave Lmaj promast -1.1, Insulin prom up 0.57, INS promoter inh -135.7, WT yeast gro inh 4.4 and Autophagy HCS inactive.
